Our source for the Z-AUC and Potency values is PubChem BioAssay (NCATS).

Assay [1] is described as follows: qHTS drug screen for cell cycle checkpoint inhibitors in PARPi-resistant BRCA-mutant ovarian cancer cell lines. (AID 1963452). Particulars: PEO1/OlaR viability, CellTiter-Glo luminescence, 96 h; for Z-AUC: stronger effect = lower value. The gist of the method:
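PEO1, PEO4 and PEO1/OlaR ovarian cancer cells, 600 per well, exposed 96 h at 37C to a dilution series. Viability read by CellTiter-Glo luminescence, normalized to DMSO and empty wells; activity summarized as Z-AUC.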

A short description of assay [2]: qHTS profiling for inhibitors of Plasmodium falciparum proliferation (AID 504749; active means well fitted inhibition curve with a large enough effect; further: nearly all actives have a fitted effect of over 60% in size). As to conditions: P. falciparum in erythrocytes, SYBR Green DNA, 72 h. The gist of the method:
(§1)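 P. falciparum-infected erythrocytes (0.3% parasitemia, 2.5% hematocrit final) were exposed to compounds for 72 h at 37 C in 5% CO2, then lysed with SYBR Green buffer overnight at room temperature; parasite DNA fluorescence was normalized to artemisinin and DMSO controls.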

A further assay concerns 3D7. The description is as above. As to conditions: P. falciparum in erythrocytes, SYBR Green DNA, 72 h. The gist of the method: as §1
The test system of the next assay is 7G8. The assay is described as above. Particulars: P. falciparum in erythrocytes, SYBR Green DNA, 72 h. The gist of the method:
as §1

A further assay has as its system AA1029. The assay is described as above. As to conditions: P. falciparum in erythrocytes, SYBR Green DNA, 72 h. The gist of the method: as §1
The test system of the next assay is AS120. The assay is described as above. As to conditions: P. falciparum in erythrocytes, SYBR Green DNA, 72 h. The gist of the method:
as §1

For the next assay, the system named is ATS189. Described as above. As to conditions: P. falciparum in erythrocytes, SYBR Green DNA, 72 h. The gist of the method: as §1
The subject of another assay is ATS95. The assay is described as above. Particulars: P. falciparum in erythrocytes, SYBR Green DNA, 72 h. The gist of the method: as §1
The next assay relates to C2A. The assay is described as above. Particulars: P. falciparum in erythrocytes, SYBR Green DNA, 72 h. The gist of the method:
as §1

The subject of a further assay is CP185. Described as above. Particulars: P. falciparum in erythrocytes, SYBR Green DNA, 72 h. The gist of the method:
as §1

[3] abbreviates: measured here: PEO1 parental Z-AUC.

Structures are written as SMILES. “And” between values parts separate entries of the source, which are not always exact repeats. Identical values can stand only once. Inconclusive results are not listed. The source made the active and inactive calls. Unless noted, the call rests on the fitted dose curve.
Potency means the concentration at half of the fitted maximal effect.

In the case of `COCCOc1cnc2ccn([C@H](C)c3nnc4c(F)cc(-c5cnn(C)c5)cn34)c(=O)c2c1`, the Z-AUC was 1.14 (inactive) in assay [1], 0.929 in assay [1] (setting [3]) and 1.44 in assay [1] (measured here: PEO4 Z-AUC).

For `Cc1ccc(-c2ccc3c(ccc4sc5c(c43)NC[C@@H](C)NC5=O)n2)cn1`, the Z-AUC was -0.119 (inactive) in assay [1], 0.305 in assay [1] (setting [3]) and -0.383 in assay [1] (measured here: PEO4 Z-AUC).

`CC(O)c1cc(C(=O)N[C@@H](C)Cn2ccc(-c3ccc(C#N)c(Cl)c3)n2)n[nH]1` (stereo partly drawn): the Z-AUC in assay [1] was -0.266 (inactive); in assay [1] (setting [3]), -0.668; in assay [1] (measured here: PEO4 Z-AUC), -0.279.

`CNC(=O)c1cc(Oc2ccc3nc(N[C@@H]4CCCC[C@H]4O)sc3c2)ccn1`: the Z-AUC is -0.222 (inactive) in assay [1], -0.612 in [1] (setting [3]) and -0.476 in assay [1] (measured here: PEO4 Z-AUC).

Turning to `COc1cc(OC)c(/C=C/S(=O)(=O)Cc2ccc(OC)c(NCC(=O)O)c2)c(OC)c1`, the Potency in assay [1] is 19.5 nM (active). Moreover, the Z-AUC in assay [1] (setting [3]) was -2.09; in [1] (measured here: PEO4 Z-AUC) it was -1.96.

As to `CO[C@@H](C)Cn1c(=O)n(C)c2cnc3ccc(-c4cncc(C(C)(C)O)c4)cc3c21`, in [1], the Potency was 2190 nM (active). The Z-AUC was -2.24 in assay [1] (setting [3]) and -2.14 in assay [1] (measured here: PEO4 Z-AUC).

With `O=C(/C=C\n1cnc(-c2cc(C(F)(F)F)cc(C(F)(F)F)c2)n1)N1CC(F)(F)C1`, the Z-AUC in assay [1] is -0.848 (inactive); in assay [1] (setting [3]) it was -1.85; in assay [1] (measured here: PEO4 Z-AUC) it was -1.38.

As for `CCCCNc1ncc2c(-c3ccc(CN4CCN(C)CC4)cc3)cn(C3CCC(O)CC3)c2n1` (stereo not drawn), the Z-AUC was -1.53 (inactive) and -0.825 (inactive) in assay [1]; -1.06 and -0.682 in [1] (setting [3]); -1.13 and -0.785 in assay [1] (measured here: PEO4 Z-AUC).

Regarding `CC[C@]1(O)CC2CN(CCc3c([nH]c4ccccc34)[C@@](C(=O)OC)(c3cc4c(cc3OC)N(C)[C@H]3[C@@](O)(C(=O)OC)[C@H](OC(C)=O)[C@]5(CC)C=CCN6CC[C@]43[C@@H]65)C2)C1` (stereo partly drawn), the values for the Z-AUC in assay [1], in assay [1] (setting [3]) and in assay [1] (measured here: PEO4 Z-AUC) were -0.152 (inactive), -1.01 and -0.893, respectively. Moreover, the Potency is 2510 nM (active) in assay [2] (parasite line A); 3980 nM (active) in assay [2] (parasite line B); 794 nM (active) in the assay on 3D7; 1120 nM (active) in the assay with 7G8; 1410 nM (active) with AA1029; 2510 nM (active) with AS120. Moreover, the Potency in the assay with ATS189 was 4470 nM (active); in the assay on ATS95, 3550 nM (active); in the assay with C2A, 2820 nM (active); with CP185, 3550 nM (active).

As to `CCCN1CCN(c2ccc(C(=O)NC3(C(=O)NCC#N)CCCCC3)cc2)CC1`, the Z-AUC is 0.959 (inactive) in assay [1], 0.728 in assay [1] (setting [3]) and 0.558 in assay [1] (measured here: PEO4 Z-AUC).

In the case of `Cc1[nH]nc(C(F)(F)F)c1Cc1sc2c(c1C(=O)N1C[C@](C)(O)CO1)c(=O)n(C)c(=O)n2C(C)C`, the Z-AUC is 0.988 (inactive) in [1], 0.611 in assay [1] (setting [3]) and 0.623 in [1] (measured here: PEO4 Z-AUC).

On to `COc1ccc(Cl)c(Nc2nc3ccccc3nc2NS(=O)(=O)c2cccc(NC(=O)C(C)(C)N)c2)c1`, for which the results for the Z-AUC in assay [1], in assay [1] (setting [3]) and in [1] (measured here: PEO4 Z-AUC) were -0.00434 (inactive), 0.542 and 0.742, respectively.

With `COc1ccc(N(C)c2nc(C)nc3ccccc23)cc1`, the Potency in assay [1] was 3.9 nM (active). The Z-AUC in [1] (setting [3]) is -2.78; in assay [1] (measured here: PEO4 Z-AUC), -2.81.

As to `Clc1cc2c(NC3CCCC3)nnc(-c3ccncc3)c2cc1Cl`, the Z-AUC is -0.0819 (inactive) in assay [1], 0.551 in assay [1] (setting [3]) and 0.556 in assay [1] (measured here: PEO4 Z-AUC).

Regarding `C=CC(=O)Nc1cccc(Nc2nc(Nc3ccc(N4CCN(C(C)=O)CC4)cc3OC)ncc2C(F)(F)F)c1`, the Z-AUC in [1] is -0.226 (inactive); in [1] (setting [3]), 0.717; in [1] (measured here: PEO4 Z-AUC), -0.058.

`CC[C@@](C)(Nc1ccnc(-c2c[nH]c3ncccc23)n1)C(=O)NCC(F)(F)F`: the figures for the Z-AUC in assay [1], in assay [1] (setting [3]) and in [1] (measured here: PEO4 Z-AUC) were -1.18 (inactive), -0.201 and -0.4, respectively.
